Screens (PubChem BioAssay)
A selection: hits, their analogues and other compounds. The true share with any hit is near 12%.
Shiga toxin inh = Shiga toxin inhibition; Vero cells, Shiga toxin protein synthesis inhibition reporter; inhibition, % at 38.7 µM; actives 9.2% (n = 290,000); AID 2315; in the data active means inhibition mostly above about 28%, no sharp cut-off; inactive means mostly below about 43%; further: 0% is about no effect
Marburg entry inh = Marburg virus entry inhibition; Marburg virus pseudotyped entry inhibition, cell reporter; Potency, µM (doses to about 37.8 µM), without a hit: at the top dose activity change, negative = inhibition, actives largely listed as inhibitors; actives 1.8% (n = 300,000); AID 540276; calls by dose curve; tested in HEK293 cells; further: potency means the concentration at half of the fitted maximal effect; on the % scale 0 is the no-effect control and ±100 the full control effect
LASV entry inh = blocks Lassa virus binding to or entry into cells. Lassa virus pseudotype entry inhibition, cell reporter. Potency, µM (titrated, usually from 37.9 µM), without a hit: at the top dose activity change, negative = inhibition, usual class: inhibitors. actives 1.2% (n = 300,000); calls by dose curve; tested in HEK293 cells; further: potency means the concentration at half of the fitted maximal effect; on the % scale 0 is the no-effect control and ±100 the full control effect; nearly all actives have a fitted effect of over 50% in size
CHX counter = counter-screen hit for Shiga toxin inhibitors, cycloheximide. cell reporter, cycloheximide protein synthesis inhibition counterscreen. max response, %. actives 12% (n = 300,000). AID 2314; in the data active means max response mostly above about 13%, no sharp cut-off; inactive means mostly below about 14%; further: read at 38.3 µM for the half of the compounds with a filed dose; 0% is about no effect
* = called active by the depositor; ? = inconclusive; . = no result shown; + = active, no number; [ ] = another dose, or the depositor's remark.

SMILES | Shiga toxin inh | Marburg entry inh | LASV entry inh | CHX counter
O=C(CS(=O)(=O)Cc1ccccc1)Nc1ccc(Br)cc1F | . | 17% | -7% | .
CN1C2CCC1CC(OC(=O)c1ccc(Cl)cc1)C2 (stereo unspecified) | -23 | -18% | -6% | -2
O=C1c2[nH]nc(-c3ccccc3O)c2C(c2cccc(Cl)c2)N1Cc1ccco1 (stereo unspecified) | -25 | 13µM* | ? | -6
COc1ccc(/C=C(/C#N)C(=O)NC2CCCCC2)cc1Br | 21 | ? | -13% | -4
COc1ccc(OCc2cc(C(=O)N(C)CCC3CCOCC3)no2)c(Cl)c1 | 60* | . | . | 32*
Nc1ccc(NC(=O)c2cccs2)cc1 | 23 | . | . | 21*
CCCOc1cccc(C2c3c(oc4ccc(F)cc4c3=O)C(=O)N2Cc2ccc3c(c2)OCO3)c1 (stereo unspecified) | . | ? | 20%[46.1 µM] | .
COC(=O)C1=C(O)/C(=C\c2sccc2C)N=C1C | 17 | 1% | -3% | 27*
COC(=O)c1cc(CSc2nnc(NC3CCCCC3)s2)oc1C | -9 | ? | ? | 21
CCOCC(=O)Nc1nc2ccc(C)cc2s1 | 85* | -18% | 11µM* | 43*
CCOC(=O)N1CCC(NC(=O)c2oc3c(F)cccc3c2C)CC1 | 62* | . | . | 65*
Cc1cccc(-n2ncc3c(N4CCCC(C)C4)ncnc32)c1 (stereo unspecified) | . | . | -22%[46.1 µM] | .
CC(=O)/C(N=Nc1ccc2c(c1)OCCO2)=C(\C)O | 136* | ? | ? | 82*
Cc1ccc(-n2nc(-c3ccc(N)cc3)cc2N)cc1 | 61* | 1% | 4% | 32*
COc1ccc(N2CCN(S(=O)(=O)CCNC(=O)c3cccs3)CC2)cc1 | . | 9% | 9% | .
O=C(c1ccc(Cl)cc1)N1CCn2c1nc1ccccc12 | 4 | ? | 17%[46.1 µM] | -4
CNc1sc(C(=O)c2ccccc2F)c(N)c1-c1nc2ccccc2s1 | 64* | -27% | -1% | 19*
CS(=O)(=O)c1ccc(C(=O)NCCN2C(=O)S/C(=C\c3cccnc3)C2=O)cc1[N+](=O)[O-] | 8 | 10µM* | 21µM* | 31*
CCc1sc(C(=O)NCc2ccco2)cc1C | 64* | 2%[46.1 µM] | 29% | 13
Cc1cc(NC(=O)c2ccc(C)c(C)c2)no1 | . | . | . | 37*
Cc1cccc(NC(=O)C2C3C=CC(O3)C2C(=O)O)c1 (stereo unspecified) | 28 | . | . | -2
Cc1ccc(-c2noc(-c3ccccc3C(=O)N3CCCC3)n2)cc1 | 54* | 5% | -12% | 35*
Cc1ccc(C(=O)NNC(=S)NC(=O)c2ccccc2)cc1 | . | -10% | ? | .
Cc1ccnc(N/N=C/c2ccccc2)n1 | 57* | ? | ? | 28*
O=C(Nc1ccccc1)c1ccc(=O)[nH]n1 | -2 | ? | 4%[46.1 µM] | -3
SMILES | Shiga toxin inh | Marburg entry inh | LASV entry inh | CHX counter
CC(=O)N1CCc2cc(C(=O)CN3CCN(c4ccccc4F)CC3)ccc21 | 59* | . | . | 21*
CCOC(=O)c1[nH]c2ccc(OCC)cc2c1NC(=O)CN1CCN(c2ccccc2)CC1 | 60 | 18% | -29% | 28*
Cc1cc(Cl)ccc1OCC(O)CNCCc1ccc(S(N)(=O)=O)cc1 (stereo unspecified) | -3 | . | . | -6
CCc1ccc(N2NC(=O)/C(=C/C=C/c3ccco3)C2=O)cc1 | -3 | -18% | -25% | -3
COc1ccc(/C=N/Nc2ncc(Br)cn2)c(OC)c1 | 51* | ? | ? | 46*
CN(C)NC1=CC(=[N+]2CCCC2)CC(C)(C)C1 | 14 | 2%[46.1 µM] | 0% | -4
Cc1ccc(NC(=O)c2cc3ccccc3o2)nc1 | . | ? | 5µM* | .
CC(=O)c1c(C)[nH]c(C(=O)OCC(=O)Nc2cc(C(F)(F)F)ccc2N2CCOCC2)c1C | -7 | ? | 22µM* | -4
Cc1csc2nc(COc3ccc(NC(=O)c4ccccc4F)cc3)cc(=O)n12 | . | -1%[46.1 µM] | 4%[46.1 µM] | .
Nc1c2c(=O)oc(-c3ccccc3)cc2nn1-c1ccccc1 | 115* | ? | -10% | 38*
CC(C)(C)c1ccc(OCc2ccc(C(=O)Nc3cccnc3)o2)cc1 | 157* | ? | ? | 75*
COc1ccccc1NC(=O)Nc1nc(CC(=O)Nc2cc(F)ccc2F)cs1 | . | 4% | -19% | .
CC(=O)/C=C(\C)N=Nc1c(O)[nH]c2ccccc12 | 56* | -2%[46.1 µM] | -23% | 32*
C/C(=N\NC(=O)c1nnn(-c2nonc2N)c1CN(C)c1ccccc1)c1ccccc1O | -6 | 8.9µM* | ? | -3
COc1cccc(NC(=O)CN(C)C(=O)CNC(=O)c2ccc(Oc3ccccc3)cc2)c1 | . | -8% | 4%[46.1 µM] | .
Cc1cc(C(=O)N/N=C/c2c[nH]c3ccccc23)cs1 | 64* | ? | ? | 42*
Cc1cc(=O)oc2cc(OCC(=O)Nc3ccccc3C(N)=O)c(Cl)cc12 | -2 | . | . | 6
Cc1cccn2cc(-c3cccc(NC(=O)C(C)C)c3)nc12 | . | -3%[46.1 µM] | 14%[46.1 µM] | .
Cc1ccc(N(C(=O)c2csnn2)C(C(=O)NC2CCCCC2)c2cccnc2)cc1 (stereo unspecified) | -7 | 9%[46.1 µM] | -12%[46.1 µM] | -6
O=C(NCc1cccs1)c1cc(C2CC2)on1 | 64* | . | . | 22*
COc1ccc(-c2noc(CN(C(=O)c3ccc(OC(C)=O)cc3)C(C)C)n2)cc1OC | 15 | 0% | ? | -1
CCOC(=O)C1=C(COC(=O)/C=C/c2cccc(OC)c2)NC(=O)NC1C (stereo unspecified) | -2 | -11% | -21% | 14
Cc1cc(C)c(S(=O)(=O)c2cccc(C(F)(F)F)c2)c(=O)[nH]1 | 3 | 3% | ? | -3
O=C(Nc1ccccc1)c1ccc(COc2ccccc2)cc1 | 27 | 14% | ? | 10
CCn1cc(Br)c(C(=O)Nc2cccc(SC)c2)n1 | + | -5% | -7% | 32*
SMILES | Shiga toxin inh | Marburg entry inh | LASV entry inh | CHX counter
COc1ccc(C2=NN(C(=O)c3cccs3)C(c3ccc(OC)cc3)C2)cc1 (stereo unspecified) | 22 | ? | ? | 13*
CN(C)c1ccc(CNCc2cccnc2)cc1 | . | 3%[46.1 µM] | 5% | .
Cc1cccc(NC(=O)c2ccc(F)c(S(=O)(=O)NCc3ccco3)c2)c1 | 84* | . | . | 44*
Cn1c(CN2CCCC2)nc2cc(NC(=O)Nc3ccccc3)ccc21 | 44 | 12% | 27% | 18*
COc1ccc(N=Cc2nc(-c3ccccc3)oc2OC(C)=O)cc1 | 14 | . | . | -1
CC(C)c1onc(C(=O)Nc2cccc(O)c2)c1[N+](=O)[O-] | 145* | 3%[46.1 µM] | 11%[46.1 µM] | 31*
CS(=O)(=O)c1cccc(C(=O)Nc2ccc(-c3nc4ccccc4[nH]3)cc2)c1 | 6 | ? | -15%[46.1 µM] | 24
